Bioassay records (PubChem)
FBPA coupling cs: coupling enzyme interference in Giardia aldolase counter-screen; coupling enzyme system counterscreen, AmpLite Red fluorescence; activity change, negative = inhibition, % at 58.2 µM, hits read low; 0.67% of 290,000 active; AID 2472; in the data active = activity change below about -30%
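Fluorescence at 525 nm excitation and 598 nm emission measured inhibition of the coupled detection system without aldolase. Compounds (at 57.5 uM final) were preincubated 10 min at room temperature with coupling enzyme reagent before a 20 min substrate/AmpLite Red step.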
GALK inh: galactokinase (human) inhibition. Purified GALK, Kinase-Glo residual ATP luminescence. Potency, µM (top dose mostly 57.5 µM), most hits filed as inhibitors. 0.007% of 270,000 active. AID 1868
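Human GALK (5 nM) with 35 uM ATP and 100 uM galactose in 20 mM HEPES pH 8.0, 5 mM MgCl2, 60 mM NaCl, 1 mM DTT, 0.01% BSA. After 1 h at room temperature, leftover ATP was read by Kinase-Glo Plus luminescence.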
VDR inh: inhibitors of human vitamin D receptor | P11473 | VDR-SRC2-3 peptide fluorescence polarization, 2 h | Potency, µM, actives largely listed as inhibitors | 0.93% of 400,000 active | AID 504847
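Fluorescence polarization assay measuring small-molecule disruption of VDR binding to the coregulator peptide SRC2-3. Compounds were pin-transferred (23 nl) into the reagent mix and incubated 2 h at room temperature before reading.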
USP1 inh: USP1/UAF1 (human) deubiquitinase inhibition; Potency, µM (doses to about 57.1 µM), usual class: inhibitors; recombinant USP1/UAF1, Ub-Rhodamine cleavage fluorescence; AID 743255; O94782; 0.23% of 390,000 active; note: nearly all actives have a fitted effect of over 60% in size
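Step one: compound is pinned into 1nM USP1/UAF1 in HEPES pH 7.8 buffer with TCEP. Step two: 15 min room-temperature incubation. Step three: Ub-Rho (150nM final) starts cleavage, tracked by fluorescence over six one-minute reads.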
PLK1 PBD block: PLK1 (human) polo-box domain binding inhibition. AID 720504. Potency, µM, most hits filed as inhibitors. Plk1 PBD binding of FITC phosphopeptide, fluorescence polarization. 2.8% of 360,000 active; note: series mostly up to about 57 µM; nearly all actives have a fitted effect of over 65% in size
USP2a inh: inhibitors of human ubiquitin-specific protease USP2a; USP2 core, Ub-CHOP2 coupled fluorogenic reporter, 485/531; Potency, µM (series often up to 38.3 µM), actives largely listed as inhibitors; 0.01% of 330,000 active; AID 463254
Target sequence (O75604 whole entry, looked up): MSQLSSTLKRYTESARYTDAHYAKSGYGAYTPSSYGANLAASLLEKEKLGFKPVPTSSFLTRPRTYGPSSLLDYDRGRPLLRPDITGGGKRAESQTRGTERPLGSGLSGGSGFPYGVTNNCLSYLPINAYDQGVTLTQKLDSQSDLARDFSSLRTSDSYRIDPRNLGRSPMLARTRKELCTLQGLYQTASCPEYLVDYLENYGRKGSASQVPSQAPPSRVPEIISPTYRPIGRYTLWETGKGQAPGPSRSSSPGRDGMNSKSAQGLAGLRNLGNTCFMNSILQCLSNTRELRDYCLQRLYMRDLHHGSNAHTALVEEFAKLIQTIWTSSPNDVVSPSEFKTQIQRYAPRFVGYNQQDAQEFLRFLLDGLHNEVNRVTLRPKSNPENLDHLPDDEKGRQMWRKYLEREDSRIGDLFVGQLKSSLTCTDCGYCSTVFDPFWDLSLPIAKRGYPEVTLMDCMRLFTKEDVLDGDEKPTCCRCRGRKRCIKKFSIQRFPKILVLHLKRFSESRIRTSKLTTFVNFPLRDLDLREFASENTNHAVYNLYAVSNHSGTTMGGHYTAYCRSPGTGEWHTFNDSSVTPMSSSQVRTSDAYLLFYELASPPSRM
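Cell-free coupled assay: 10nM USP2 core preincubated 30min RT with compound in Tris-HCl pH 8.0/CaCl2/CHAPS buffer, then 25nM Ub-CHOP2 and 25nM reporter substrate; fluorescence (Ex 485/Em 531) read after 60min RT, normalized to NEM inhibition, concentration-response curves fitted.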
Of the large screens only hits and unclear results are named; the others gave an inactive call. Shown are actives, neighbours in structure and some others; about 3.2% of the full set was active somewhere. Unless noted, calls come from the whole dose curve; as a rule, active = well fitted curve in the direction sought with a large enough effect; inconclusive = small, poorly fitted or top-dose-only effect, or another doubt; inactive = no such curve, though single readings can be large; an effect the other way counts as inactive or inconclusive.

COc1cc2c(C)c3c4c(cc(OC)c(OC)c4c2cc1OC)CCN3C	VDR inh inconclusive (no result: GALK inh, USP1 inh, PLK1 PBD block, USP2a inh)
S=c1nc(-c2ccc(Cl)cc2)[nH][nH]1	PLK1 PBD block 38µM
Clc1ccc(CSCCc2ccncc2)cc1	none
CC1CC(C)CN(CC(C)(C)NS(=O)(=O)c2ccc(Cl)cc2)C1 (centres undefined)	none
COc1ccc2[nH]c(S(=O)Cc3ncc(C)c(OC)c3C)nc2n1 (centres undefined)	VDR inh 45µM (no result: FBPA coupling cs, GALK inh, USP1 inh, PLK1 PBD block, USP2a inh)
COc1ccc(/C=N/NC(=O)CCCOc2ccc(Cl)cc2Cl)cc1	none
COc1ccccc1C(=O)N/N=C(\C)CC(=O)Nc1ccccc1NC(C)=O	none
CCOc1cc(/C=N/N=C2/NC(=O)C(CC(=O)O)S2)ccc1OCc1ccc(Cl)cc1Cl (centres undefined)	PLK1 PBD block 26.7µM
Cc1nn(-c2nc3ccccc3[nH]2)c(=O)c2ccccc12	GALK inh inconclusive
CCc1c(C)sc(NC(=O)c2cc(CC(C)C)on2)c1C#N	PLK1 PBD block 15µM
O=S(=O)(c1ccc(F)cc1)N1CCN(S(=O)(=O)c2cc(F)ccc2F)CC1	VDR inh inconclusive, PLK1 PBD block 21.2µM
CCCCN1CC(=O)N2[C@H]3c4cc(OC)ccc4OC[C@@H]3[C@H](C(=O)OCC)[C@]2(C)C1=O	none (no result: FBPA coupling cs, GALK inh)
CC(C)C(NS(=O)(=O)c1ccc2c(c1)C(C)(C)C(=O)N2C)C(=O)NCc1ccc(F)cc1 (centres undefined)	none (no result: GALK inh)
O=C(c1ccc([N+](=O)[O-])cc1)N1CCSC1c1ccc(Br)cc1 (centres undefined)	PLK1 PBD block 17µM
Cc1cccc(N=Cc2[nH]c3ccc(Br)c(Cl)c3c2O)c1	FBPA coupling cs -33, USP1 inh inconclusive
O=c1[nH]c(Nc2ccccc2Cl)cc2ccccc12	USP1 inh 14µM (no result: FBPA coupling cs, GALK inh, USP2a inh)
Cc1ccc(S(=O)(=O)Oc2ccc(/C=C3/C(=N)N4C(=NC3=O)SN=C4S(C)(=O)=O)cc2)cc1	GALK inh inconclusive, VDR inh inconclusive, USP1 inh inconclusive, PLK1 PBD block 21.2µM (no result: FBPA coupling cs)
COC(=O)c1c(C)[nH]c(C(=O)/C=C/c2cccc(Cl)c2)c1C	none
Cc1ccc(-n2nc(C)c(Sc3ccccc3[N+](=O)[O-])c2N)cc1	VDR inh inconclusive, PLK1 PBD block 2.4µM
CC(=O)N1/C(=C/c2ccc(N(C)C)cc2)C(=O)c2ccccc21	VDR inh 31.6µM
O=C(NCCNC(=O)c1ccccc1)c1ccccc1	none
CCN(C(=O)c1coc(=O)c(Br)c1)c1ccc2c(c1)OCO2	FBPA coupling cs -42, VDR inh inconclusive, USP1 inh inconclusive
O=C(NCc1ccncc1)c1ccc(Oc2ccccc2)cc1	PLK1 PBD block 11µM
Cc1nc2c3ccccc3n(Cc3ccccc3F)c2s1	VDR inh 45µM
O=C1N=C(N2CCOCC2)S/C1=C/c1ccc(-c2ccccc2Cl)o1	none
CCN1C(=O)/C(=C2/Sc3ccc(OC)cc3N2C)SC1=Nc1cccc(O)c1	none
CCNc1ccc(Br)cc(C(=O)/C=C/c2ccc(Cl)cc2Cl)c1=O	VDR inh 79µM, USP1 inh inconclusive, PLK1 PBD block inconclusive
COc1ccc(OCc2cc(C(=O)N3CCCC(CO)C3)no2)c2ccccc12 (centres undefined)	USP1 inh inconclusive (no result: FBPA coupling cs)
O=C(C[n+]1ccc(CCSc2ccc(F)cc2)cc1)c1ccccc1	VDR inh inconclusive, PLK1 PBD block 1.89µM
COCCCNC(=O)c1[nH]c2ccccc2c1Sc1ccc(C)cc1	none (no result: FBPA coupling cs, GALK inh, PLK1 PBD block, USP2a inh)
CCC(Sc1ccccn1)C(=O)Nc1cccc([N+](=O)[O-])c1 (centres undefined)	PLK1 PBD block 21µM
c1ccc2c(c1)OCCc1c-2[nH]c2ccccc12	none (no result: GALK inh)
c1ccc(SCCc2ccncc2)cc1	PLK1 PBD block 21.2µM (no result: GALK inh)
O=C(N/N=C/C=C/c1ccco1)c1cnccn1	VDR inh inconclusive (no result: GALK inh)
CCOc1cccc(C(=O)NC(=S)Nc2ccc(Cl)cc2C(=O)O)c1	VDR inh inconclusive, PLK1 PBD block 5.3µM
Nc1cc(N)nc(SCC(=O)NCc2ccc3c(c2)OCO3)n1	VDR inh inconclusive, PLK1 PBD block 5.97µM (no result: FBPA coupling cs, GALK inh)
COc1cccc2c1C(=O)c1c(O)c3c(c(O)c1C2=O)C[C@@](O)(C(=O)CO)C[C@@H]3O[C@@H]1C[C@H](N)[C@H](O)[C@H](C)O1	none (no result: GALK inh, VDR inh, USP1 inh, PLK1 PBD block, USP2a inh)
CCCOc1ccc(C2C(C(=O)/C=C/c3ccco3)=C(O)C(=O)N2CCN2CCOCC2)cc1OC (centres undefined)	FBPA coupling cs -38
O=C(CSc1nccn1-c1ncc(C(F)(F)F)cc1Cl)c1ccc(Br)cc1	VDR inh inconclusive, PLK1 PBD block 2.38µM
Cc1ccc(NC(=O)c2cc(N3C(=O)CCC3=O)ccc2N2CCOCC2)cc1	none
Cc1cc(C)c2ccc(=S)[nH]c2n1	PLK1 PBD block 15µM
Cc1ccc(S(=O)(=O)Oc2ccc(/C=C3\N=C(c4cccc(C)c4)OC3=O)cc2)cc1	none
NC(=S)n1[nH]c(-c2ccc([N+](=O)[O-])cc2)c(N=Nc2cccc([N+](=O)[O-])c2)c1=O	VDR inh inconclusive, USP1 inh inconclusive, PLK1 PBD block 21µM
COc1cc(/C=N/n2cnn(Cc3ccccc3Cl)c2=S)cc(OC)c1OC	VDR inh inconclusive, PLK1 PBD block inconclusive
Cc1ccc2c(c1)NC(=O)C(CC(=O)NCCCN1CCCC1=O)O2 (centres undefined)	VDR inh inconclusive, PLK1 PBD block 29.9µM
CN(Cc1cccs1)C(=O)c1ccc(S(=O)(=O)NCc2ccco2)cc1	none
CC1C/C(=C/c2ccco2)C(=O)/C(=C/c2ccco2)C1 (centres undefined)	none (no result: GALK inh, VDR inh, USP1 inh, PLK1 PBD block)
CC(=O)NC(=S)NNC(=O)COc1ccc([N+](=O)[O-])cc1	PLK1 PBD block 21µM
Cc1ccc(C)c(Cn2c(=O)n(CCCC(=O)NCc3ccco3)c(=O)c3sccc32)c1	PLK1 PBD block 30µM
COc1ccc(Cl)cc1NC(=O)c1ccccc1C	none
O=C(Nc1ccc(CN2CCS(=O)(=O)CC2)cc1)c1ccc(C(F)(F)F)cc1	none (no result: GALK inh)
O=C1CCn2c1c(O)c1ccccc1c2=O	USP1 inh 5.01µM (no result: FBPA coupling cs, GALK inh, USP2a inh)
O=C(Cn1sc2ccccc2c1=O)Nc1ccc(F)cc1	PLK1 PBD block 3µM (no result: FBPA coupling cs, GALK inh, VDR inh, USP2a inh)
COc1cc(OC)c(-c2nn3c(-c4n[nH]c5c4CCC5)nnc3s2)cc1OC	none (no result: FBPA coupling cs, GALK inh, USP1 inh, PLK1 PBD block, USP2a inh)
O=C(NCCc1csc(-c2cccnc2)n1)c1cccc2ccccc12	none
Cn1nc(C(F)(F)F)cc1Oc1ncc(C(F)(F)F)cc1Cl	VDR inh 1.4µM
COc1cccc(-c2nnc(-c3ccco3)o2)c1	VDR inh inconclusive, PLK1 PBD block 30µM (no result: GALK inh)
